TRPM1 prom inh – MITF TRPM1 promoter inhibition in SK-MEL-5 cells; AID 488899; inhibition, % at 12.5 µM; SK-MEL-5 TRPM1 promoter luciferase, 24 h; actives 0.83% (n = 330,000);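 active = mean inhibition across replicates of 60% or more, whatever share of single replicates reaches that level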
Shn3 inh set2 – inhibitors of Schnurri-3 3'UTR reporter in osteoblasts; Clone20 osteoblast Shn3 3'UTR firefly luciferase, 24 h; inhibition, % at 12.5 µM; actives 0.52% (n = 360,000);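 active = mean inhibition of at least 75% with every replicate also reaching 75%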;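 note: 0% = median of neutral control wells and 100% = pilot-screen positive control compound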
Peg3 promoter – reduces Peg3 promoter-driven luciferase expression in HeLa | actives 1.7% (n = 360,000) | HeLa PEG-Prom luciferase reporter, luminescence, overnight | inhibition, % at 20 µM;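 active = inhibition of at least 50% at 20 µM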
KKLEB cytotox – reduces viability of KKLEB cystic fibrosis airway cells; activity change (cytotoxicity), % at 5 µM; AID 602141; KKLEB CF airway cells viability, ATPlite luminescence, overnight; hits give low values; cells stimulated with P. aeruginosa culture filtrate; actives 0.36% (n = 360,000);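 active = corrected activity change at or below -50% at 5 µM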
CF NFkB block – inhibitors of cystic fibrosis induced NF-kB; KKLEB NF-kB-GFP reporter, PAF-induced, GFP fluorescence overnight; inhibition, % at 5 µM; actives 0.86% (n = 360,000); AID 588850;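 active = at least 50% inhibition at 5 µM, scaled per plate between neutral and stimulator controls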;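 note: PAF is a Pseudomonas aeruginosa culture filtrate used as stimulus; plate controls were PAF-stimulated DMSO wells for no effect and unstimulated DMSO wells for full effect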
HIF-2a inh – inhibitors of HIF-2a; 786-0 RCC cells HIF-2a reporter, luciferase luminescence, overnight; inhibition, % at 18.8 µM; actives 0.72% (n = 360,000); AID 624352;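 active = inhibition of the luminescence signal of 40% or more relative to plate controls, in a single-dose primary screen at 18.75 µM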
Numbers without * were called inactive; / = no result shown; ! = repeats disagree. Compounds with a hit are over-represented: about 2.8% of the library has one in this group of screens.

SMILES | TRPM1 prom inh | Shn3 inh set2 | Peg3 promoter | KKLEB cytotox | CF NFkB block | HIF-2a inh
C=CC(=O)Nc1cccc(Nc2nc(N[C@H]3CC[C@H](N(C)C)CC3)nc3c2ncn3C(C)C)c1 | 90* | 68 | 102* | -70* | 85* | 71*
Cc1cc(C)n(CCCN2CCC(C(=O)Nc3cccc(-c4cccc(F)c4)c3)CC2)n1 | 62* | 6 | 69* | -12 | 14 | 10
Nc1nonc1C(=O)NCCNCc1ccccc1OCc1ccccc1F | 14 | 41 | -13 | -6 | -3 | 10
O=C(NCc1ccccc1)C(C1CC1)n1c(=O)c(-c2cc3ccccc3[nH]2)nc2ccccc21 (stereo not drawn) | / | / | / | / | / | -12
COc1ccc(/C=C2\SC(=O)N(CCCC(=O)Nc3ccc(C(=O)O)cc3)C2=O)cc1OC | -2 | -2 | 11 | 1 | -18 | 13
CCCCCCCC(=O)OCC(O)CO (stereo not drawn) | -2 | -1 | -12 | -60* | -8 | -5
COc1ccc2nc(NC(=O)c3ccccc3C(=O)O)sc2c1 | -1 | -26 | -12 | 6 | -20 | 0
CCc1c(C(=O)O)[nH]c2ccc(Br)cc12 | 4 | -7 | 4 | 18 | -9 | 8
C[C@@H]1CN([C@@H](C)CO)C(=O)CCCn2nncc2CO[C@H]1CN(C)S(=O)(=O)c1cccs1 | / | 7 | -3 | 16 | -32 | 9
CCCN(C(=O)CSCc1ccccc1C)c1c(N)n(Cc2ccccc2)c(=O)[nH]c1=O | -8 | 4 | 1 | -3 | 17 | -7
Nc1nonc1C(=O)NCCNCc1cc(Br)ccc1OCc1ccccc1F | 12 | 85* | -11 | -17 | 1 | 2
CC(=O)Nc1ccc(/C=C2\Sc3ccccc3C2=O)cc1 | 1 | -39 | -109 | -3 | 0 | 50*
CC(=O)N1c2ccc(S(=O)(=O)N3CCCCC3)cc2CC1C(=O)NCc1ccccc1C (stereo not drawn) | 1 | -9 | -23 | -14 | 25 | -5
Cc1sc2ncnc(Sc3nnnn3-c3ccccc3)c2c1C | 69* | 1 | 72* | -54* | 80* | 24
CC(/C=N\NC(=O)Cn1c(C)nc2ccccc21)=C\c1ccccc1 | 2 | 85* | -6 | 7 | -20 | 12
CC1(C)Cc2c(cnn2-c2ccccc2)-c2c1c1ccccc1n2CC(O)CBr (stereo not drawn) | -1 | -4 | 11 | 11 | -5 | 20
Cc1cc(Oc2nc3c(C)cccn3c(=O)c2/C=C(\C#N)S(=O)(=O)c2ccccc2)ccc1Cl | 10 | 3 | 68* | -9 | 26 | 21
Cc1ccc(S(=O)(=O)n2nc(OC(=O)c3c(-c4ccccc4Cl)noc3C)cc2N)cc1 | 11 | 6 | 17 | -5 | 27 | 17
CCOC(=O)N=Nc1c2ccccc2c2nc3no[nH]c3nc12 | 103* | 100* | 108* | -65* | 95* | -38
O=C(CCCN1C(=O)/C(=C\c2ccccc2)SC1=S)Nc1ccc(O)cc1 | 16 | -10 | 83* | -10 | 10 | 61*
CCCS(=O)(=O)NC(=O)C1(C)CCN(C(=O)C2(c3ccc(Cl)cc3)CCCC2)C1 (stereo not drawn) | / | 4 | 6 | 3 | 2 | 6
O=C(/C=C/c1cn(CC(O)CN2CCCCC2)c2ccccc12)c1cccs1 (stereo not drawn) | -17 | -61 | 73* | -6 | -8 | -17
CCOC(=O)c1nnn(-c2ccc([N+](=O)[O-])cc2[N+](=O)[O-])c1C | 77* | -23 | 11 | 8 | -37 | -1
CC(=O)OCCCNc1cc(SCc2ccco2)c2nonc2c1[N+](=O)[O-] | 6 | 2 | 46 | 2 | 1 | -1
O=C(COc1ccccc1/C=C1\SC(=S)NC1=O)Nc1ccc(F)cc1 | 13 | 13 | 21 | 2 | 52* | -31
COc1ccc(S(=O)(=O)NC(=O)C2(C)CCN2C(=O)c2cccc(F)c2)cc1 (stereo not drawn) | / | 14 | 7 | 0 | -5 | 6
CCn1nc(C)c(CN2CCC(C(=O)Nc3cccc(-c4cccc(Cl)c4)c3)CC2)c1C | 54 | 6 | 68* | -25 | 6 | 12
